“And” between values parts separate entries of the source, which are not always exact repeats. Equal values may be shown once. Results filed as inconclusive are left out. The source made the active and inactive calls. Unless noted, calls follow the shape of the dose curve; as a rule, active = well fitted curve in the direction sought with a large enough effect; inconclusive = small, poorly fitted or top-dose-only effect, or another doubt; inactive = no such curve, though single readings can be large; an effect the other way counts as inactive or inconclusive.
Legend:
[1] = qHTS Assay for Lipid Storage Modulators (AID 1519; calls by dose curve; as to activity change, negative = inhibition: % is scaled to controls: 0 for no effect and ±100 for the full control effect); details: Drosophila S3 cells, BODIPY lipid droplet/cell ratio, laser cytometry, cells loaded with oleic acid
Summary of the method: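 Cells seeded at 5,000 per well were treated with compounds over a concentration series and loaded with oleic acid (400 uM, as added). Lipid droplet fluorescence (488 nm excitation, 500-530 nm channel) was read by laser-scanning cytometry and normalized to 20 uM Triacsin C.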

[2] = molecular target: DNA repair nuclease/redox regulator APEX1 (Homo sapiens) (UniProt P27695); experiment: qHTS Validation Assay for Inhibitors of the Human Apurinic/apyrimidinic Endonuclease 1 (APE1) (AID 1705;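 also: TAMRA fluorescence gain over two minutes as APE1 cuts a quenched THF abasic duplex; % is scaled to controls: 0 for no effect and ±100 for the full control effect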)
Summary of the method: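 Fluorogenic double-stranded THF abasic-site substrate (5'-TAMRA/3'-BHQ-2), 50 nM final. Enzyme preincubated with compound 15 min at room temperature, then substrate added. Kinetic fluorescence (ex 525/em 598 nm) read three times at 60 s intervals; activity taken as third-minus-first read difference.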

[3] = Counterscreen for APE1 Inhibitors: Fluorescent Dye Displacement Validation Assay (AID 1707);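 also: plate controls were ThO with dsDNA and no compound for no effect and ThO without dsDNA for full effect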
Summary of the method: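 Thiazole Orange displacement from dsDNA: 250 nM ThO with 50 nM TAMRA-labelled abasic-site (tetrahydrofuran) duplex in 50 mM Tris-HCl pH7.5, 50mM NaCl, 2 mM MgCl2, 0.01% Tween-20. Loss of endpoint fluorescence (ex 480 nm, em 540 nm) flags DNA binders.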

[4] = molecular target: Endonuclease 4 (Escherichia coli (strain K12)) (UniProt P0A6C1); experiment: Counterscreen for APE1 Inhibitors: qHTS Validation Assay for Inhibitors of Endonuclease IV (AID 1708); also: % is scaled to controls: 0 for no effect and ±100 for the full control effect
Summary of the method: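 Cleavage of a quenched abasic-site DNA duplex (50 nM, 5'-TAMRA, 3'-BHQ-2) by 2 nM enzyme is followed as fluorescence increase. Compounds are preincubated with enzyme 15 min at room temperature before substrate addition.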

[5] = qHTS for differential inhibitors of proliferation of Plasmodium falciparum line 7G8 (AID 1815);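 also: parasite growth measured after three days of incubation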; also: potency is read from the fitted curve at half-maximal effect;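 as to activity change, negative = inhibition: plate controls were vehicle wells for no effect and reference inhibitor wells for full effect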
[6] = molecular target: Alpha-galactosidase A (Homo sapiens) (UniProt P06280); experiment: Counterscreen for Glucocerebrosidase Inhibitors: qHTS Assay for Human alpha-Galactosidase at pH 4.5 (AID 992); also: 0% is about no effect
Summary of the method: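 Enzyme at 2 nM final was combined with compound (0.7 nM to 77 uM) and 80 uM 4-methylumbelliferyl alpha-D-galactopyranoside in 50 mM citric acid, 0.005% Tween-20, pH 4.5. After 20 min at room temperature, fluorescence was read (Ex 365/Em 440 nm); AC50 came from Hill fits.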

[7] = molecular target: alpha-glucosidase (Oryza sativa, rice) (UniProt Q653V4); experiment: Counterscreen for Glucocerebrosidase Inhibitors: qHTS Assay for Rice alpha-Glucosidase at pH 5.0 (AID 997);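 also: 0% = full activity with enzyme and -100% = basal without enzyme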
Summary of the method: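 Rice alpha-glucosidase (4 nM final) with 400 uM 4-methylumbelliferyl-alpha-D-glucopyranoside in citrate buffer pH 5.0, 20 min at room temperature, stopped at pH 10; fluorescence 365/440 nm, compounds 0.7 nM–77 uM, AC50 from Hill fits.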

[8] = qHTS for differential inhibitors of proliferation of Plasmodium falciparum line GB4 (AID 1816); details: Potency: Plasmodium falciparum GB4 proliferation inhibition;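 also: parasite growth measured after 72 h incubation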; also: potency is read from the fitted curve at half-maximal effect;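 as to activity change, negative = inhibition: 0% = vehicle DMSO and -100% = reference inhibitor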
[9] = Cell Viability - LYMP2-008 (AID 980); also: % is scaled to controls: 0 for no effect and ±100 for the full control effect; nearly all actives have a fitted effect of over 60% in size
Summary of the method: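 Acute cytotoxicity is scored as concentration-dependent loss of cellular ATP in a human lymphoblastoid line after 24 hr treatment at 37 C. ATP is quantified by luciferase luminescence.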

[10] = Cell Viability - LYMP2-010 (AID 981);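 also: cells exposed to compound for 24 hours at 37 °C; % is scaled to controls: 0 for no effect and ±100 for the full control effect; nearly all actives have a fitted effect of over 55% in size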
Summary of the method: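 Acute toxicity is scored as a concentration-dependent loss of cellular ATP in human lymphoblastoid cells after 24 hr compound exposure in complete medium. Tetraoctylammonium bromide is the positive control.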

[11] = Cell Viability - LYMP2-012 (AID 982);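 also: cellular ATP by luciferase luminescence where a drop means cytotoxicity; cells exposed to compound for one day before reading; 0% = DMSO only and full loss = 92 µM tetraoctylammonium bromide; nearly all actives have a fitted effect of over 55% in size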
[12] = Cell Viability - LYMP2-016 (AID 984);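 also: cells exposed to compound for 24 hours at 37 °C; % is scaled to controls: 0 for no effect and ±100 for the full control effect; nearly all actives have a fitted effect of over 55% in size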
Summary of the method: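 Human lymphoblastoid LYMP2-016 cells, 2500 per well, treated with compounds for 24 h at 37 C. Viability read as intracellular ATP by CellTiter-Glo luminescence after 30 min at room temperature; AC50 from Hill fits of concentration-response.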

[13] = Cell Viability - LYMP2-026 (AID 989); also: % is scaled to controls: 0 for no effect and ±100 for the full control effect; nearly all actives have a fitted effect of over 50% in size
Summary of the method: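 Concentration-dependent loss of intracellular ATP in human lymphoblastoid cells after 24 hr at 37 C, quantified by luciferase luminescence. AC50 derived from standard Hill equation.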

[14] = Cell Viability - LYMP1-002 - Assay at 24 hr (AID 993); also: % is scaled to controls: 0 for no effect and ±100 for the full control effect
Summary of the method: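 qHTS, LYMP1-002 lymphoblastoid, 24 h cpd, 37 C, CellTiter-Glo ATP luminescence; AC50 via Hill eq.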

[15] = Cell Viability - LYMP1-002 - Assay at 40 hr (AID 994);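 also: 0% = DMSO only and full inhibition = 92 µM tetraoctylammonium bromide; nearly all actives have a fitted effect of over 60% in size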
Summary of the method: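 Viability in the human lymphoblastoid line was measured as intracellular ATP via CellTiter-Glo after 40 hr compound exposure. Tetraoctylammonium bromide served as positive control.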

[16] = measured here: cell count channel max response
[17] = measured here: lipid channel max response

Sequence of DNA repair nuclease/redox regulator APEX1 (Homo sapiens) (P27695 whole entry, looked up): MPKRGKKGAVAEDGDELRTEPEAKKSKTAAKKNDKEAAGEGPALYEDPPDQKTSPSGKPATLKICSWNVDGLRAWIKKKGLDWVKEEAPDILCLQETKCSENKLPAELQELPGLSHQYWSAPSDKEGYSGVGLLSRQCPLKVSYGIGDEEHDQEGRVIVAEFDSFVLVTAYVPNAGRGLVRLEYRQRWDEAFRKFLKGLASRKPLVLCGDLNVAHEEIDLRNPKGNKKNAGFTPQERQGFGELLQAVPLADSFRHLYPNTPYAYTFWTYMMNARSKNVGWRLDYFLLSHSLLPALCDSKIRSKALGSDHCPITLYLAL
Sequence of Alpha-galactosidase A (Homo sapiens) (P06280 whole entry, looked up): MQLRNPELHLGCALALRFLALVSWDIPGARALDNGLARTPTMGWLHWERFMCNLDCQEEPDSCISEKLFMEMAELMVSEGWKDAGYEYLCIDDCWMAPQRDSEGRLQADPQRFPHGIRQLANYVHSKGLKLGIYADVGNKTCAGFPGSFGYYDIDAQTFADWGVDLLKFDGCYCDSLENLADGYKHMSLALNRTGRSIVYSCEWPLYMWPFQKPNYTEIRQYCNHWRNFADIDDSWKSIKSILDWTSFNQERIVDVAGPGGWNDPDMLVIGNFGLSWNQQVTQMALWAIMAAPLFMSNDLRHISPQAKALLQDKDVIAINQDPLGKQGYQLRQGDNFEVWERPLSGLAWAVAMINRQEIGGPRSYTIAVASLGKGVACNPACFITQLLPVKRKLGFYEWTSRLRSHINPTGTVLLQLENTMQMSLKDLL

In the case of CC1=C(/C=C/C(C)=C/C=C/C(C)=C/C(=O)O)C(C)(C)CCC1, the activity change, negative = inhibition ([1]; at 57.5 µM (top of the series)) is reported as 0.149% (inactive), the max response [1, 16] is reported as -9.37% and the max response [1, 17] is reported as -7.9%. For the same compound, the Potency [2] was “inactive”, the Potency [3] was “inactive” and the Potency [4] was “inactive”. For the same compound, the Potency [5] was 14.1 µM (active).
In the case of CC(C)NC[C@H](O)c1ccc(O)c(O)c1, the outcome [6] is reported as “inactive”, the outcome [7] is reported as “inactive” and the activity change, negative = inhibition ([1]; at 25.7 µM (top of the series)) is reported as -3.67% (inactive). For the same compound, the activity change, negative = inhibition ([1]; at 57.5 µM (top of the series)) was 0.654% (inactive) and 2.27% (inactive), the max response [1, 16] was -12.5% and 0.715% and 18.4% and the max response [1, 17] was -17.7% and 2.86% and 19.2%. For the same compound, the Potency [2] was “inactive”, the Potency [3] was “inactive” and the Potency [4] was “inactive”. The Potency [5] was “inactive” and the Potency [8] was “inactive”.
With NC1CCN(c2cccc(Cl)n2)CC1 the outcome [6] was “inactive”, the outcome [7] was “inactive” and the activity change, negative = inhibition ([1]; at 57.5 µM (top of the series)) was 5.71% (inactive) and 0.974% (inactive). The max response [1, 16] was -16.7% and 37.1%, the max response [1, 17] was -10.9% and 36.3% and the Potency [2] was “inactive”. For the same compound, the Potency [3] was “inactive”, the Potency [4] was “inactive” and the Potency [5] was “inactive”. The Potency [8] was 12.6 µM (active).
In the case of O=C(O)c1ccccc1O, the activity change, negative = inhibition ([1]; at 57.5 µM (top of the series)) is reported as 9.55% (inactive), the max response [1, 16] is reported as 11.4% and the max response [1, 17] is reported as 27.4%.
In the case of CC1=C(CC(=O)O)c2cc(F)ccc2/C1=C\c1ccc(S(C)=O)cc1 (configuration not stated), the outcome [7] is reported as “inactive”, the activity change, negative = inhibition ([1]; at 25.7 µM (top of the series)) is reported as -0.955% (inactive) and the max response [1, 16] is reported as -8.73%. For the same compound, the max response [1, 17] was -7.15%, the Potency [2] was “inactive” and the Potency [3] was “inactive”. The Potency [4] was “inactive”, the Potency [5] was “inactive” and the Potency [8] was “inactive”.
For Nc1ccc(S(=O)(=O)Nc2nccs2)cc1, the Potency [9] was “inactive”, the Potency [10] was “inactive” and the outcome [11] was “inactive”. For the same compound, the Potency [12] was “inactive”, the Potency [13] was “inactive” and the Potency [14] was “inactive”. For the same compound, the Potency [15] was “inactive”, the activity change, negative = inhibition ([1]; at 25.7 µM (top of the series)) was 0.978% (inactive) and the activity change, negative = inhibition ([1]; at 57.5 µM (top of the series)) was 7.82% (inactive). The max response [1, 16] was 0.0037% and 29.7% and the max response [1, 17] was 1.28% and 42.1%.
With CCOc1ccc2ccccc2c1C(=O)N[C@@H]1C(=O)N2[C@@H]1SC(C)(C)[C@@H]2C(=O)O the activity change, negative = inhibition ([1]; at 25.7 µM (top of the series)) was -0.855% (inactive), the max response [1, 16] was -15.7% and the max response [1, 17] was -15.1%.
For Nc1ccc(S(=O)(=O)NC(=O)c2ccccc2)cc1, the activity change, negative = inhibition ([1]; at 25.7 µM (top of the series)) was 2.01% (inactive), the activity change, negative = inhibition ([1]; at 57.5 µM (top of the series)) was 8.83% (inactive) and the max response [1, 16] was -14.6% and 20.6%. The max response [1, 17] was -13.2% and 26.2%.
For CN1CCOC(c2ccccc2)c2ccccc2C1 (configuration not stated), the activity change, negative = inhibition ([1]; at 57.5 µM (top of the series)) was 6.92% (inactive), the max response [1, 16] was 13.7% and the max response [1, 17] was 26.3%.
With Cc1c(Cl)cccc1Nc1ccccc1C(=O)O the activity change, negative = inhibition ([1]; at 25.7 µM (top of the series)) was -0.93% (inactive), the max response [1, 16] was -6.86% and the max response [1, 17] was -11.8%.
For CCCCOc1cc(C(=O)OCCN(CC)CC)ccc1N, the activity change, negative = inhibition ([1]; at 25.7 µM (top of the series)) was -1.04% (inactive), the max response [1, 16] was -13.7% and the max response [1, 17] was -14%.
In the case of CCn1cc(C(=O)O)c(=O)c2cnc(N3CCNCC3)nc21, the activity change, negative = inhibition ([1]; at 25.7 µM (top of the series)) is reported as -2.05% (inactive), the activity change, negative = inhibition ([1]; at 57.5 µM (top of the series)) is reported as 0.203% (inactive) and the max response [1, 16] is reported as 0.27% and 20.9%. The max response [1, 17] was -1.56% and 23.6%.
With O=C1NS(=O)(=O)c2ccccc21 the activity change, negative = inhibition ([1]; at 57.5 µM (top of the series)) was 6.8% (inactive), the max response [1, 16] was 18.3% and the max response [1, 17] was 29.2%.
For C[C@](N)(Cc1ccc(O)cc1)C(=O)O, the activity change, negative = inhibition ([1]; at 57.5 µM (top of the series)) was 2.05% (inactive), the max response [1, 16] was 7.9% and the max response [1, 17] was 13.3%. For the same compound, the Potency [2] was “inactive”, the Potency [3] was “inactive” and the Potency [4] was “inactive”. The Potency [5] was “inactive” and the Potency [8] was “inactive”.

From PubChem BioAssay (NCATS)
